Source: ChEMBL document CHEMBL3433997, “St. Jude Leishmania screening dataset” (2016)
Where “and” joins values, the source holds several entries; their conditions need not be identical. Equal entries are not always repeated.

Each compound was assayed against Hexose transporter 1 (Plasmodium falciparum) (UniProt O97467) (assay: ST_JUDE_LEISH: Cytotoxicity at 2uM final concentration against transgenic Leishmania Mexicana promastigotes LmPfHT that are glucose transport deficient and complemented with the Plasmodium falciparum hexose transporter. Activity is measured by DNA content using SYBR green in vitro).
Type: functional

First: Oc1ccc(Cl)cc1CN1CCC(CCOC(c2ccccc2)c2ccccc2)CC1
Second: COc1cccc(CN2CCC(CCOC(c3ccccc3)c3ccccc3)CC2)c1O
The inhibition of the first is higher: 9.6% for the first, -0.08% for the second.

Compared with `O=C(NC1CCC(CN2CCC(c3c[nH]c4ccccc34)CC2)CC1)NC12CC3CC(CC(C3)C1)C2` (stereo not given), `O=C(/C=C/C=C/c1ccccc1)NC1CCC(CN2CCC(c3c[nH]c4ccccc34)CC2)CC1` (stereo not given) is lower in inhibition: 3.16% for the first, 0.67% for the second.

Going from `Cc1nc(-c2ccc(-c3ccc(C(=O)Nc4ccc5c(c4)C4(CCNCC4)CO5)cc3)c(C)c2)no1` to `CN(c1cc(NC(=O)c2ccc(F)cc2)ccn1)C1CCN(Cc2cccc(C#N)c2)CC1`, the inhibition falls from 5.12% to -2.19%.

Compared with `COc1ccc(O)c(CN2CCN(c3cc(C)ccc3C)CC2)c1`, `CC[C@H]1CN2CC[C@H]1C[C@H]2[C@H](O)c1cc(-c2cccc(F)c2)nc2ccc(OC)cc12` is higher in inhibition: 3% for the first, 7.25% for the second.

First: COc1cc(C=CC(=O)N2CCC(CN3CCC(c4c[nH]c5ccccc45)CC3)CC2)ccc1O
Second: COc1ccc(OC)c(C=CC(=O)NC2CCC(CN3CCC(c4c[nH]c5ccccc45)CC3)CC2)c1 (stereo not given)
The inhibition of the first is higher: 6.19% for the first, -0.24% for the second.

Going from `Cc1csc(-c2ccc3[nH]cc(C4=CCN(C)CC4)c3c2)n1` to `Oc1ccc2[nH]cc(C3=CCN(CCc4ccccc4)CC3)c2c1`, the inhibition rises from 9.43% to 18.1%.

Compared with `O=C(NC1CCC(CN2CCC(c3c[nH]c4ccccc34)CC2)CC1)C1(O)c2ccccc2-c2ccccc21` (stereo not given), `O=C(NC1CCC(CN2CCC(c3c[nH]c4ccccc34)CC2)CC1)c1ccc(-c2cc(C(F)(F)F)ccc2Cl)o1` (stereo not given) is higher in inhibition: 2.05% for the first, 6.53% for the second.

First: NC1=NC2(CCCC2)N(c2ccc(Cl)cc2)C(N)=N1
Second: CN1CC[C@H](N(Cc2ccccc2F)c2ccc(C#N)c(Cl)c2)C1
The inhibition of the first is higher: 4.23% for the first, 3.02% for the second.

First: FC(F)(F)c1ccc(NC(=S)N2CCC(CN3CCC(c4c[nH]c5ccccc45)CC3)CC2)cc1
Second: O=S(=O)(NC1CCC(CN2CCC(c3c[nH]c4ccccc34)CC2)CC1)c1ccc(Cl)c(Cl)c1 (stereo not given)
The inhibition of the first is higher: -0.06% for the first, -1.92% for the second.

First: COC(=O)c1ccc(CC(C)NCC(O)c2ccccc2Cl)cc1 (stereo not given)
Second: COc1cccc(CC(C)NCC(O)c2cccc(Cl)c2)c1 (stereo not given)
The inhibition of the first is lower: 0.22% for the first, 2.67% for the second.

Going from `CCCCCc1cc(O)c2c(c1)OC(C)(C)c1ccncc1-2` to `Cc1ccc2c(C3=CCN(CCCCC4(C)C(=O)Nc5ccccc54)CC3)c(C)[nH]c2c1` (stereo not given), the inhibition falls from 0.66% to 0.34%.

Compared with `Cc1c(C(=O)N[C@@H](C)c2ccccc2)c2cc(O)c(Br)cc2n1C1CCCCC1`, `CC(C)CNCc1ccc(-c2cccc(CN(C(=O)NC3CCCCC3)C3CCN(Cc4ccccc4)CC3)c2)cc1` is lower in inhibition: 2.43% for the first, -0.07% for the second.

First: CC[C@H]1CN2CC[C@H]1C[C@@H]2[C@@H](O)c1cc(Cl)nc2ccc(OC)cc12
Second: CC[C@H]1CN2CC[C@@H]1C[C@H]2[C@H](O)c1cc(N2CCC(CO)CC2)nc2ccc(OC)cc12
The inhibition of the first is higher: 8.14% for the first, 1.17% for the second.

Compared with `CCC1CN2CCc3cc(OC)c(OC)cc3C2CC1CC1NCCc2cc(OC)c(OC)cc21` (stereo not given), `CC[C@H]1CN2CC[C@H]1C[C@H]2[C@H](O)c1cc(N2CCC3CCCCC3C2)nc2ccc(OC)cc12` (stereo not given in full) is lower in inhibition: 96% for the first, 4.42% for the second.

Going from `C=C[C@H]1CN2CC[C@H]1C[C@H]2[C@H](O)c1ccnc2ccccc12` to `CN(c1ccnc(Nc2ccc(CS(C)(=O)=O)cc2)n1)C1CCN(Cc2ccccc2)CC1`, the inhibition rises from 1.87% to 2.62%.

First: O=C(NC1CCC(CN2CCC(c3c[nH]c4ccccc34)CC2)CC1)c1cc(-c2cccc(Cl)c2)n(-c2ccc(Cl)cc2Cl)n1 (stereo not given)
Second: COC(=O)c1ccc(CC(C)NCC(O)c2cccc(C(F)(F)F)c2)cc1F (stereo not given)
The inhibition of the first is lower: -0.46% for the first, 2.23% for the second.

`NCC(=O)c1cc2c(cc1N)OCCO2` was tested, and the inhibition was 9.43%.

For `Cc1ccc2[nH]cc(C3CCN(CC4CCC(NC(=O)/C=C/c5ccc(Cl)c(Cl)c5)CC4)CC3)c2c1` (stereo not given), the inhibition was 3.18% and 11.1%.
For `COc1cccc(/C=C/C(=O)NC2CCC(CN3CCC(c4c[nH]c5ccccc45)CC3)CC2)c1` (stereo not given), the inhibition was -0.63% and -2.74%.
`CC(=O)Nc1ccc2[nH]cc(C3CCN(CC4CCC(NC(=O)/C=C/c5ccc(Cl)c(Cl)c5)CC4)CC3)c2c1` (stereo not given) was tested, and the inhibition was -0.56% and -1.03%.
For `CCOc1ccc2nccc([C@@H](O)[C@@H]3C[C@@H]4CCN3C[C@@H]4CC)c2c1`, the inhibition was 1.71% and 3.63%.
In the case of `Cc1c(C)c2c(c(C)c1O)CC[C@](C)(C(=O)NC1CCC(CN3CCC(c4c[nH]c5ccccc45)CC3)CC1)O2` (stereo not given in full), the inhibition is reported as 2.05% and 2.37%.
For `O=C(/C=C/c1ccccc1Cl)NC1CCC(CN2CCC(c3c[nH]c4ccccc34)CC2)CC1` (stereo not given), the inhibition was 0.61% and 3.12%.
`O=C(/C=C/c1ccc(Cl)c(Cl)c1)NC1CCC(CN2CCC(c3c[nH]c4cc(C(F)(F)F)ccc34)CC2)CC1` (stereo not given) was tested, and the inhibition was 4.9% and -0.14%.
